Bioassay records deposited in PubChem by National Center for Advancing Translational Sciences (NCATS).
Only a selection was taken, and hits are over-represented in it overall.
DT40 TDP1 no CPT: qHTS for Inhibitors of human tyrosyl-DNA phosphodiesterase 1 (TDP1): qHTS in cells in absence of CPT; DT40 Tdp1-/- hTDP1 cells, no CPT, ATP luminescence, 48 h; Potency, µM (doses to about 46.2 µM), for inactives: top-dose activity change, negative = growth inhibition, actives largely listed as inhibitors; 420,000 compounds, 15% hits; further: potency means the concentration at half of the fitted maximal effect; nearly all actives have a fitted effect of over 55% in size
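Luminescent ATP content (CellTiter-Glo) served as the growth readout. Knockout chicken DT40 cells expressing human TDP1 were exposed to compounds without camptothecin for a minimum 48 hr at 37 °C.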
HT1080NT lethal: kills 2HG-producing HT-1080-NT fibrosarcoma cells | HT-1080-NT fibrosarcoma viability, CellTiter-Glo ATP luminescence, 48 h | Potency, µM (series often up to 46.1 µM), inactives show top-dose activity, negative = less viability, hits mostly cytotoxic | 360,000 compounds, 1.6% hits | AID 686970;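 further: NT is the 2HG producing partner of a matched IDH1 knockdown line; potency means the concentration at half of the fitted maximal effect; 0% = DMSO-treated cells and -100% = media-only wells without cells; nearly all actives have a fitted effect of over 55% in size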
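HT-1080-NT; 750 cells/well; 5% FBS RPMI; 48 h compound, 37 degrees C; CellTiter-Glo luminescence; curve fitting and curve-class assignment.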
HT1080 IDH1KD tx: kills HT-1080 cells with IDH1 knockdown; HT-1080 IDH1 knockdown viability, ATP luminescence, 48 h; Potency, µM (titrated, usually from 46.1 µM), inactives show at the top dose activity, negative = toxicity, actives largely listed as cytotoxic; 360,000 compounds, 2% hits;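 further: potency means the concentration at half of the fitted maximal effect; 0% = DMSO wells and -100% = cell-free medium wells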
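CellTiter-Glo luminescence after 48 h compound exposure at 37 degrees C of IDH1-knockdown HT-1080 cells in 5% FBS RPMI. %Activity scaled between DMSO wells and cell-free media wells, with curves fitted and assigned curve classes.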
IL-1B inflam inh: inflammasome signaling inhibition, IL-1 beta readout; THP-1 LPS/ATP IL-1B secretion, AlphaLISA, 16 h; active compounds read low; activity change, % at 57.5 µM; 360,000 compounds, 4.7% hits; AID 743279; in the data active means activity change below about -50%; inconclusive means mostly about -30% to -49%
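THP-1 cells pretreated 1 hr with compounds (up to 57.5 uM final), then stimulated with LPS (250 ng/mL final) plus ATP (1.25 mM final); secreted IL-1B measured by AlphaLISA after 16 hr, decreased signal indicating inhibition.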
TDP1 cell CPT: DT40-hTDP1 cell growth loss with CPT. chicken DT40 Tdp1-/-;hTDP1 cells + 20 nM CPT, ATP luminescence, 48 h. Potency, µM (doses to about 46.2 µM), for the others: at the top dose activity change, negative = growth inhibition, hits mostly inhibitors. 420,000 compounds, 12% hits. AID 686979; further: potency means the concentration at half of the fitted maximal effect; nearly all actives have a fitted effect of over 55% in size
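Chicken DT40 Tdp1-/- cells complemented with human TDP1, 400 cells/well, exposed to compounds plus 20 nM camptothecin for at least 48 h at 37 C; viability read as ATP content by CellTiter-Glo luminescence.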
ALOX12 inh: blocks human arachidonate 12S-lipoxygenase; Potency, µM (top dose mostly 108 µM), inactives show at the highest dose activity change, negative = inhibition, most hits filed as inhibitors; 580,000 compounds, 1.1% hits; purified 12hLO, xylenol orange hydroperoxide absorbance; further: potency means the concentration at half of the fitted maximal effect
Target sequence (P18054 whole entry, looked up): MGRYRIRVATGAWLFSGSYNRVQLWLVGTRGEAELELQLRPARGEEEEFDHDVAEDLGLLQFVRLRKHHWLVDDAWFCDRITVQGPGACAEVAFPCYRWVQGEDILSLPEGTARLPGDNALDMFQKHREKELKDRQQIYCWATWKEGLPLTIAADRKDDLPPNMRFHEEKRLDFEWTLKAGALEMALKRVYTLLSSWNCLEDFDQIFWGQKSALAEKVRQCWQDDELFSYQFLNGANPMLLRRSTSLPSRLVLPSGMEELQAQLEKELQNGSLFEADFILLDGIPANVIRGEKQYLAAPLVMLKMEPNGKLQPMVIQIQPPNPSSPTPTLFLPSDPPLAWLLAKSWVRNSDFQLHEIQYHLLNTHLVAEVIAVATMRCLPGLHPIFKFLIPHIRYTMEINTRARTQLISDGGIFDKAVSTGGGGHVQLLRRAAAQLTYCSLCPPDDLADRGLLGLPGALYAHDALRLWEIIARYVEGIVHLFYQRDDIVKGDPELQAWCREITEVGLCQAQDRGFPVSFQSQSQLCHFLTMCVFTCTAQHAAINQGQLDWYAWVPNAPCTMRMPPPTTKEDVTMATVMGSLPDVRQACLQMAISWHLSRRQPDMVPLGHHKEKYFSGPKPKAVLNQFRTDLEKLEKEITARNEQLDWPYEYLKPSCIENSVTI
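Purified human 12hLO (150 nM final) in 25 mM Hepes, 0.01% Triton X-100, pH 7.0 was preincubated 15 min at room temperature with compound. Then 40 uM arachidonic acid was added, 30 min. Hydroperoxide was read by Fe-XO absorbance ratio 573/405 nm.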
* hit, by the source's call; ? = inconclusive; . = no result given; [ ] = another dose, or the depositor's remark. Unless noted, the call rests on the fitted dose curve; in most records, active means well fitted curve in the direction sought with a large enough effect; inconclusive means small, poorly fitted or top-dose-only effect, or another doubt; inactive means no such curve, though single readings can be large; an effect the other way counts as inactive or inconclusive. Unless noted, on the % scale 0 is the no-effect control and ±100 the full control effect.

SMILES	DT40 TDP1 no CPT	HT1080NT lethal	HT1080 IDH1KD tx	IL-1B inflam inh	TDP1 cell CPT	ALOX12 inh
Cc1ncc(-c2ccc(S(=O)(=O)Nc3ccccc3F)cc2)o1	.	.	.	.	.	2%
COc1ccc([C@H]2CC(=O)C=C(c3ccc(SC)cc3)C2)cc1OC	15µM*	6%	5%	-13	9.2µM*	-15%
O=C(CN1C(=O)NC2(CCCCCC2)C1=O)c1ccc(F)cc1	-25%	-1%	-1%	-5	-27%	0%
COC1CCOC2(CCN(C(=O)Nc3cccc(F)c3)CC2)C1 (stereo not drawn)	.	.	.	.	.	20%
C=CSc1sc(Cl)c(N2CCOCC2)c1[N+](=O)[O-]	?	?	?	-105*	0%	-11%
COc1cccc(C(=O)N2CCC(Oc3ccccc3)C2)c1 (stereo not drawn)	.	.	.	.	.	11%
O=C(CCC1CCN(C(=O)c2ccccc2)CC1)NCCCN1CCOCC1	.	.	.	.	.	19%
CCc1ccc(-c2nc(SCc3cc(=O)n4nc(C)sc4n3)n[nH]2)cc1	.	.	.	.	.	3%
COc1ccc(/C=C(\C#N)c2nc(-c3cc4c(ccc5ccccc54)oc3=O)cs2)cc1O	3.3µM*	.	.	.	2.9µM*	0%
CCn1nc(C)cc1C(=O)N1CCCC(C(=O)c2ccc(OC)cc2C)C1 (stereo not drawn)	9.2µM*	1%	-10%	54	23µM*	-6%
CCC(Sc1nc2n[nH]c(C)c2c(=N)n1-c1cc(Cl)ccc1C)C(=O)N1CCOCC1 (stereo not drawn)	12µM*	-21%	?	-14	?	-8%
O=C(O)c1ccccc1C(=O)/C=C/c1ccc(Cl)cc1	.	.	.	.	.	18%
Cc1nn(-c2ccc(Cl)cc2)c(Cl)c1/C=C(\C#N)C(N)=O	?	-15%	-16%	-6	?	?
CCc1cnc(Nc2nc(C(N)Cc3ccc(Cl)cc3)cs2)nc1 (stereo not drawn)	?	21µM*	?	?	?	-18%
Cc1ccc(OC(C)C(=O)Nc2ccc3c(c2)n(C)c(=O)n3C)c(C)c1 (stereo not drawn)	?	-16%	-13%	-9	?	45µM*
COc1ccc(-c2nc3cnc(N4CCNCC4)nc3n(Cc3cccc(OC)c3)c2=O)cc1	4.6µM*	.	.	.	6.5µM*	?
CC(C(=O)Nc1nc(-c2ccc(F)c(F)c2)cs1)N1C(=O)C2CC=CCC2C1=O (stereo not drawn)	23µM*	2%	2%	-4	?	41%
CCn1c(SCC(=O)N=Nc2c(O)[nH]c3ccccc23)nc2ccccc21	16µM*	-13%	-7%	1	16µM*	8%
Cc1ccc(S(=O)(=O)/N=C(\N)c2ccc(Cl)cc2)cc1	?	-13%	-8%	-4	-23%	?
Cc1cccc(CNc2ncnc3ccc(-c4ccoc4)cc23)c1	13µM*	.	.	.	21µM*	?
CCc1ccccc1Nc1ncnc2ccccc12	?	-11%	-1%	31	?	-22%
CC(C)N1C(=O)[C@@H]2[C@@H](CCN2C(=O)CC(C)(C)CC(=O)O)N(Cc2cccc(F)c2)C1=O	.	.	.	.	.	13%
Cc1ccc(S(=O)(=O)CCC(=O)Nc2nccs2)cc1	?	2%	-2%	7	-10%	17%
CCn1c(CSc2nnc(C3CC3)n2-c2ccccc2)nc2cc(S(=O)(=O)N(C)C)ccc21	.	.	.	.	.	11%
Cn1c(=O)[nH]c(=O)c2c1nc(Nc1cccc(Cl)c1Cl)n2CC(=O)O	.	.	.	.	.	9%
SMILES	DT40 TDP1 no CPT	HT1080NT lethal	HT1080 IDH1KD tx	IL-1B inflam inh	TDP1 cell CPT	ALOX12 inh
CN(C)CCCN(C(=O)c1nc2ccccc2s1)c1nc2ccc(F)cc2s1	5.8µM*	2%	1%	-13	3.7µM*	0%
CCc1nnc(C(=O)Nc2ccc(C(=O)N3CCOCC3)cc2)s1	.	.	.	.	.	-1%
Cc1ccc(/C=N/Nc2nnc(Cl)c3ccccc23)cc1	21µM*	-29%	-28%	-62*	23µM*	-4%
Cn1c(-c2ccc3ccccc3c2)cc2ccccc21	.	.	.	.	.	-14%
N#Cc1ccc(C(C(=O)NC2CCCCC2)n2c(=O)c(-c3cc4ccccc4[nH]3)nc3ccccc32)cc1 (stereo not drawn)	15µM*	-25%	-21%	-2	15µM*	-17%
CC(C)C[C@H]1CN([C@@H](Cc2ccccc2)CN2CCC[C@H]2CN2C(=O)C(=O)NC[C@@H]2Cc2ccccc2)C(=O)C(=O)N1CCc1ccccc1	?	0%	4%	-2	?	0%
O=C(CSc1ncnc2c1cnn2-c1ccccc1)NC1CCCC1	23µM*	6%	6%	-9	18µM*	22%
COc1ccc(/C=N\NC(=O)c2ccccc2Br)cc1COc1ccc(F)cc1	18µM*	0%	-1%	10	?	-56%
Cc1ccc(C)n1-n1cnc2scc(-c3cccs3)c2c1=O	-11%	-15%	-1%	-16	-7%	-46%
C=CCNC(=O)C1CC1(c1cccc(C)c1)c1cccc(C)c1 (stereo not drawn)	-24%	?	?	.	2%	113%
CCCn1cc(NC(=O)c2cc(-c3ccccc3)on2)cn1	23µM*	?	?	0	?	27%
NS(=O)(=O)c1ccc(NC(=O)COC(=O)c2cnc(Cl)c(Cl)c2)cc1	-19%	3%	-3%	-75*	-9%	-1%
C=CCOc1ccccc1NC(=O)Cc1ccccc1	.	.	.	.	.	10%
CCc1ccc(NC(=O)C2CCC(CNS(=O)(=O)c3ccc4c(c3)CC(C)N4C(C)=O)CC2)cc1 (stereo not drawn)	7.3µM*	.	.	.	21µM*	4%
CNC(=S)N/N=C(\C)c1ccc2c(c1)OCCO2	-4%	30%	20%	13	-3%	?
CCOCCn1c(=O)c2c(nc3n2CCN3c2ccc(CC)cc2)n(C)c1=O	?	0%	1%	54	15µM*	3%
Cc1ccccc1N(C)C1CN(C(=O)c2ccccc2)C1	.	.	.	.	.	5%[12.5 µM]
c1ccc(-c2cc(CSc3nc4ccccc4[nH]3)on2)cc1	21µM*	-17%	-16%	50	12µM*	16%
O=C(C[C@@H]1C/C=C/CC[C@@H](Cc2ccc(F)cc2)C(=O)OC[C@H](Cc2ccccc2)NC1=O)N[C@H](CO)Cc1ccccc1	5.2µM*	?	?	-18	9.2µM*	?
CCCCC1=CC2=CC(=O)C(C)(OC(=O)c3cccs3)C(=O)C2=CO1 (stereo not drawn)	-5%	4%	11%	29	-1%	28µM*
COc1cc(NC(=O)C2=C(N3CCOCC3)/C(=C/c3ccc(Cl)cc3)CC2)cc(OC)c1OC	7.3µM*	-26%	-21%	8	6.5µM*	-1%
COc1cccc(CNc2nc3cc(-c4cccc(Cl)c4)sc3c(=O)n2C)c1	-12%	-3%	5%	30	-29%	-20%
COC(=O)N1C(=O)[C@](c2ccsc2)(C(C)C)N1C(=O)OC	?	-3%	-10%	-99*	15µM*	7%
